# KLF5 inh – KLF5 expression inhibitors, primary screen, DLD-1 cells, luminescence. DLD-1 KLF5 promoter-luciferase reporter. inhibition, % at 5 µM. hit rate 0.23% among 290,000. AID 1700, 2009;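 active means inhibition above a per-plate limit of that plate's mean compound inhibition plus 3 SD, cut at about 60% in these data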;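 further: 0% = DMSO wells and 100% = LY294002 at 200 µM; higher means less KLF5 promoter-driven luciferase light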
# IEC-6 tox-1 – cytotoxicity in IEC-6 intestinal epithelial cells, primary screen, cytotoxicity control for KLF5 inhibitor project, cell-based, luminescence; IEC-6 cytotoxicity, luminescence viability; inhibition, % at 5 µM; hit rate 0.78% among 290,000; AID 1825, 2009;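 further: 0% = plate median of test compound wells and 100% = cytotoxic reference compound wells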
# Ba/F3 V617F tox – reduced viability of JAK2V617F-dependent Ba/F3 cells, primary screen, JAK2V617F inhibitor project, cell-based, Ba/F3 EpoR-JAK2V617F, luminescence | ATP luminescence | inhibition, % at 5.6 µM | hit rate 1.1% among 220,000 | AID 1446, 2008;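 active means inhibition above the campaign mean plus 3 SD over all tested compounds, cut at about 24% in these data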;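 further: cytokine-independent growth of Ba/F3 cells driven by EpoR plus mutant JAK2; 0% = DMSO-treated cells and 100% = JAK inhibitor I control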
# APP transl inh – inhibitors of APP translation via 5'UTR reporter, primary screen, APP 5'UTR luciferase, SH-SY5Y cells; SH-SY5Y APP 5'UTR-luciferase reporter, luminescence; inhibition, % at 2 µM; hit rate 0.82% among 190,000;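 active means inhibition above a set limit, derived from the sample mean plus 3 SD, cut at about 45% in these data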
# BaF3 tox – parental Ba/F3 cell viability inhibition, counter-screen for JAK2V617F inhibitor project, murine pro-B, CellTiter-Glo luminescence; CellTiter-Glo ATP luminescence; inhibition, % at 5.6 µM; hit rate 1.1% among 220,000; AID 1486, 2009;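 active means inhibition above a per-campaign cutoff, the mean inhibition of all tested compounds plus 3 SD, cut at about 27% in these data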;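 further: 0% = DMSO wells and 100% = JAK Inhibitor I control wells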
# KLF5 inh confirm – KLF5 expression inhibitors, confirmation, DLD-1 cells, luminescence | shares compounds with KLF5 inh | DLD-1 KLF5 promoter firefly luciferase reporter | inhibition, % at 4 µM | hit rate 79% among 610 | AID 1834, 2009;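 active means inhibition above a set limit taken from the earlier primary screen, cut at about 63% in these data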;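 further: 0% = DMSO wells and 100% = LY294002 at 200 µM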
# IEC-6 tox-2 – cytotoxicity in rat IEC-6 cells, cytotoxicity control for KLF5 inhibitor project, cell-based, luminescence, triplicate; IEC-6 rat intestinal cells, viability luminescence; hit rate 56% among 610; shares compounds with KLF5 inh; inhibition, % at 4 µM; AID 1905, 2009; in the data active means inhibition above about 23%;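 further: cells exposed to compounds for 48 hours before viability read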
# IEC-6 cytotox cf – cytotoxic compounds in IEC-6 epithelial cells, confirmation, cytotoxicity control, cell-based, luminescence; inhibition, % at 5 µM; shares compounds with IEC-6 tox-1; IEC-6 rat intestinal epithelial viability; hit rate 63% among 1,900; AID 1907, 2009;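 further: 0% = vehicle and 100% = reference cytotoxic drug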
# * marks the source's active call; other numbers are inactive results; / = no result given. Only some compounds are listed: those with a hit (about 1.8% of all), similar ones and a draw of the others. Unless noted, no stated cut-off is given here; in the data, active means inhibition above about 22%; inactive means the rest.
SMILES,KLF5 inh,IEC-6 tox-1,Ba/F3 V617F tox,APP transl inh,BaF3 tox,KLF5 inh confirm,IEC-6 tox-2,IEC-6 cytotox cf
COc1cccc(N2CCN(C(=O)c3ccc(CS(=O)c4ccccc4Cl)o3)CC2)c1 (stereo unspecified),74*,90*,/,/,/,84*,62*,60*
COc1ccc2nc(SCC(=O)NC3CCCC3)c(C)cc2c1,71*,45*,/,/,/,85*,16,27*
O=C(Nc1nc(-c2ccccn2)cs1)c1ccccc1-n1cnnn1,71*,90*,66*,/,63*,76*,59*,70*
COCCNC(=O)CN(c1ccc(F)cc1)S(=O)(=O)c1ccc2c(c1)OCCO2,-13,4,/,/,/,/,/,/
O=S(=O)(Nc1cc2nc3ccccc3nc2n1Cc1ccccc1)c1ccc(Cl)cc1,-51,-3,-1,-17,5,/,/,/
Cc1ccc[n+](Cc2ccc([N+](=O)[O-])cc2)c1,-28,0,2,-16,11,/,/,/
O=C(N/N=C/c1cc(Br)ccc1OC(=O)c1ccc(Br)cc1)c1ccncc1,78*,97*,/,/,/,90*,12,24*
O=C(COC(=O)C1CCN(S(=O)(=O)c2cccs2)CC1)Nc1ccc(F)cc1F,-7,-11,-5,/,0,/,/,/
COc1ccc(-n2c(-c3ccc(Br)cc3)n[nH]c2=S)cc1,-3,-3,/,/,/,/,/,/
CCn1cc(S(=O)(=O)Nc2cc(F)ccc2C)cn1,-5,3,-1,-5,5,/,/,/
COc1ccc(-c2cc3c(=O)n(CC(=O)N4CCCC4)ncn3n2)cc1,-31,-4,/,/,/,/,/,/
Cc1c(-n2c(SC(C)C(=O)NC(N)=O)nc3ccccc3c2=O)c(=O)n(-c2ccccc2)n1C (stereo unspecified),-21,-1,-1,-4,2,/,/,/
COc1ccc(-c2csc(NC(=O)c3ccc(OCC(=O)N4CCOCC4)c(OC)c3)n2)cc1OC,-37,-4,1,7,3,/,/,/
COc1ccccc1N1CCN(C(=O)C2c3ccccc3Oc3ccccc32)CC1,70*,82*,83*,87*,78*,70*,57*,57*
Cc1ccccc1OCCc1c(C)[nH]c(=S)[nH]c1=O,82*,84*,73*,92*,75*,78*,55*,56*
COc1ccc(-c2noc3c2-c2nc(-c4cccc(C)c4)sc2CC3)cc1,-8,2,/,/,/,/,/,/
O=C(N/N=C/c1c(O)ccc2ccccc12)c1ccc(Br)o1,68*,12,/,/,/,86*,8,/
CCC(OC(=O)c1ccco1)C(=O)NCc1ccc2c(c1)OCO2 (stereo unspecified),-28,-4,/,/,/,/,/,/
O=C(NCCc1ccccc1F)c1ccc2c(c1)OCCO2,100*,2,/,/,/,108*,0,/
Oc1c(Br)cc(Br)cc1/C=N/Nc1ccc(Cl)nn1,102*,-4,/,/,/,36,-4,/
CNC1=C(N(C(C)=O)c2ccc(Br)cc2)C(=O)c2ccccc2C1=O,97*,14,100*,55*,102*,94*,18,/
O=C(NC1CC1)c1sc2ccccc2c1Cl,-11,0,/,/,/,/,/,/
Nc1nonc1-n1nnc(C(=O)N/N=C/c2cccs2)c1-c1ccc2c(c1)OCO2,-17,2,/,/,/,/,/,/
COC(=O)c1ccc(C)c(NS(=O)(=O)c2ccc3c(c2)OCCO3)c1,82*,80*,75*,93*,55*,76*,56*,54*
CN(Cc1ccccc1)C(=O)c1ccc(NC(=O)c2ccccc2)cc1,-28,-1,/,/,/,/,/,/
SMILES,KLF5 inh,IEC-6 tox-1,Ba/F3 V617F tox,APP transl inh,BaF3 tox,KLF5 inh confirm,IEC-6 tox-2,IEC-6 cytotox cf
COc1ccc2c(c1)sc1nc(-c3ccccc3)cn12,72*,76*,70*,86*,69*,103*,70*,55*
Cc1cccc(C)c1OCCSc1nc2ccccc2n1CC(=O)O,-13,-6,/,/,/,/,/,/
CC(=O)c1cccc(N(CC(=O)NC2CCCCC2)C(=O)Cn2nnc(-c3ccccc3)n2)c1,2,3,/,/,/,/,/,/
COc1ccc(CNC(=O)CSc2nc(-c3ccccc3)cc(-c3cccs3)c2C#N)cc1,2,5,-3,-9,1,/,/,/
Nc1nc(C(=O)N2CCOCC2)nn1S(=O)(=O)c1ccc(Cl)cc1,-11,-2,7,4,13,/,/,/
CCOc1ccc2c(c1)C(C)=CC(C)(C)N2S(=O)(=O)c1ccc(NC(C)=O)cc1,73*,92*,/,/,/,89*,71*,72*
Cc1c(C(=O)OCc2ccccc2)[nH]c2c1C(=O)CC(c1ccco1)C2 (stereo unspecified),77*,81*,68*,94*,73*,80*,56*,52*
COc1ccc(N(C(=O)c2ccccc2C)S(=O)(=O)c2cccs2)cc1,66*,72*,68*,93*,74*,76*,62*,/
CCOc1ccc(S(=O)(=O)NCc2ccccn2)cc1NC(=O)c1ccccc1F,70*,88*,/,/,/,81*,55*,58*
O=C(Nc1ccc2nc3n(c(=O)c2c1)CCCCC3)c1c(F)ccc([N+](=O)[O-])c1F,62*,92*,/,/,/,-19,22,32*
Cc1ccc(C(=O)N/N=C/c2c(O)ccc3ccccc23)cn1,94*,39*,/,/,/,85*,15,33*
OC(c1cc(C(F)(F)F)nc2c(Cl)cc(Cl)cc12)C1CCCCN1 (stereo unspecified),-21,0,3,/,0,/,/,/
CC(C)C(C(=O)NCC1CCCO1)N(C(=O)CNS(=O)(=O)c1ccccc1)c1ccc(F)cc1 (stereo unspecified),-9,2,/,/,/,/,/,/
COc1cccc(/C=N/Nc2ncnc(N)c2[N+](=O)[O-])c1OC,-23,0,2,-86,4,/,/,/
COc1cc(-c2c(-c3cc(OC)c(OC)c(OC)c3)noc2C)ccc1F,79*,98*,/,/,/,88*,74*,71*
COc1ccc(N/C=C/C(=O)c2cc(OC)c(OC)c(OC)c2)cc1,68*,81*,/,/,/,73*,57*,59*
CCC(=O)N(C1=C(NC)C(=O)c2ccccc2C1=O)C(C)C,76*,3,100*,22,102*,15,4,/
